Test results published in PubChem BioAssay.
Activity calls are given as the source filed them.

Experiments:
Albumin (Bos taurus) = Albumin (Bos taurus) (UniProt P02769); test: bovine serum albumin binders on microarray, profiling panel, artefact control for SMM control protein annotation, biochemical, small-molecule microarray, Alexa647 label, 635/667 nm fluorescence (AID 1118); settings: BSA-A647 binding, fluorescence 635 nm, higher = more signal;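 also: score merges 667 nm emission intensity and signal-to-noise per printed compound spot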
Sequence of Albumin (Bos taurus) (P02769 whole entry, looked up): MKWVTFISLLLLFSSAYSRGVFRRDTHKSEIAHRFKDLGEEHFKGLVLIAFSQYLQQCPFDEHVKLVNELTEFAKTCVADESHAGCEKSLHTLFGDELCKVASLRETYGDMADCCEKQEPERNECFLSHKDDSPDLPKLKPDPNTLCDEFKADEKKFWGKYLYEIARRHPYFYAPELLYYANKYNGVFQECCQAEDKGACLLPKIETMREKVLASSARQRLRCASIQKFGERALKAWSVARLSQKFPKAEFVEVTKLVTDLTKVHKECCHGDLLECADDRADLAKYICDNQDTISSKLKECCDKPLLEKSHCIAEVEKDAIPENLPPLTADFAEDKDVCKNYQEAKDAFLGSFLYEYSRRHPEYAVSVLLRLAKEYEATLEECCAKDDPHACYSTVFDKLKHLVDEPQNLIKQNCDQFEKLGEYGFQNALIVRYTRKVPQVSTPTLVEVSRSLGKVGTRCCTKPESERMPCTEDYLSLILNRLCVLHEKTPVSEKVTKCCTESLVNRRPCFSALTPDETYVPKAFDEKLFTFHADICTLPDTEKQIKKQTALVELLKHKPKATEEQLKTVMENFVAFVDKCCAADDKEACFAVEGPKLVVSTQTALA

[1] = small-molecule microarray binders of probe aXIP, primary screen, biochemical, NeuroSMM set, 635/667 nm fluorescence (AID 1119); settings: higher = more signal, called active from +8 up or from −8 down;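 also: probe is the protein aXip251-270 applied at 1 µg/mL to compound-printed slides; binding of probe to printed compounds measured as 667 nm fluorescence plus signal to noise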
[2] = small-molecule binders of probe aNOTCH3, primary screen, biochemical, small-molecule microarray, 635/667 nm fluorescence (AID 1120); settings: higher = more signal;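 also: probe is a biotin-tagged antibody raised against NOTCH3 rather than NOTCH3 protein; score merges spot fluorescence near 667 nm with spot signal to noise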
[3] = small-molecule binders of probe aNOTCH2, primary screen, biochemical, small-molecule microarray, 635/667 nm fluorescence (AID 1121); settings: higher = more signal;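 also: score merges feature fluorescence read at 667 nm with its signal to noise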
[4] = biological target: Carbonic anhydrase 2 (Homo sapiens) (UniProt P00918); test: CAII small-molecule binders, profiling panel, biochemical, small-molecule microarray, Alexa647-labelled CAII (AID 1122); settings: CAII-A647 binding fluorescence, higher = more signal
[5] = COS7 lysate on small-molecule microarray, probe aHis, 635 nm (AID 1123); settings: COS7 cell lysate, fluorescence, higher = more signal;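 also: z-score combines 667nm fluorescence intensity with signal-to-noise per printed compound spot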
[6] = compound binding in COS7 lysate, probe aLAP1, primary screen, cell lysate, small-molecule microarray (AID 1124); settings: probe aLAP1, fluorescence, higher = more signal;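 also: lysate comes from COS7 cells expressing LAP1 and is applied at 0.3 µg/mL; score merges spot fluorescence near 667 nm with signal-to-noise over triplicate slides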
Sam68 (KHDRBS1) = test: Sam68 small-molecule binders, primary screen, biochemical, small-molecule microarray, 635 nm fluorescence (AID 1125); settings: small-molecule microarray binding, higher = more signal;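 also: score merges 667 nm channel intensity with signal to noise over triplicate slides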
[7] = system: Chordin-like protein 2 (CHRDL2); test: CHRDL2 small-molecule binders, primary screen, biochemical, small-molecule microarray, 635 nm fluorescence (AID 1126); settings: small-molecule microarray binding, fluorescence 635 nm; higher = more signal;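 also: printed compound slides probed with Chrdl2 protein at 4 µg/mL for 1 h at 4 C; score merges 667 nm emission intensity with signal to noise over three replicate slides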
[8] = biological target: Concanavalin-A (Canavalia ensiformis) (UniProt P02866); test: ConA small-molecule binders, primary screen, artefact control for SMM control protein annotation, biochemical, small-molecule microarray, Alexa647 label, 635 nm (AID 1127); settings: ConA-A647 binding fluorescence, higher = more signal;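 also: z combines 667 nm emission intensity with signal-to-noise across three replicate slides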
Sequence of Concanavalin-A (Canavalia ensiformis) (P02866 whole entry, looked up): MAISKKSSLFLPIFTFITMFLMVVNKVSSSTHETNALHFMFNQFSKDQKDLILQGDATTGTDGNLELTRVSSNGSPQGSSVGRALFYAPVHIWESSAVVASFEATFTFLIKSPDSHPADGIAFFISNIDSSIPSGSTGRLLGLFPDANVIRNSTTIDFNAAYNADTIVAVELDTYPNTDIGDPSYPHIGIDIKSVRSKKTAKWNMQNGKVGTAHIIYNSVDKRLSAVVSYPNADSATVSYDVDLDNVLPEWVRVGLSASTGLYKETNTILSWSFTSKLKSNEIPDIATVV

[9] = anti-His antibody binders, primary screen, artefact control for SMM control protein annotation, biochemical, small-molecule microarray, 635 nm fluorescence (AID 1128); settings: anti-His Alexa647 antibody binding, higher = more signal;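 also: score merges feature fluorescence with signal-to-noise for each printed compound spot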
[10] = system: Human papillomavirus type 1a E7 protein (residues 1-88); test: HPV1a E7 small-molecule binders, primary screen, biochemical, small-molecule microarray, residues 1-88, 635 nm (AID 1129); settings: small-molecule microarray binding, fluorescence 635 nm; higher = more signal
[11] = biological target: Focal adhesion kinase 1 (Homo sapiens) (UniProt Q05397); test: small-molecule microarray binders of FAK, primary screen, biochemical, 635/667 nm fluorescence, BSA, DTT (AID 1130); settings: PTK2 binding, 635 nm fluorescence, higher = more signal;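 also: composite of spot emission at 667 nm and signal to noise over triplicate slides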
Sequence of Focal adhesion kinase 1 (Homo sapiens) (Q05397 whole entry, looked up): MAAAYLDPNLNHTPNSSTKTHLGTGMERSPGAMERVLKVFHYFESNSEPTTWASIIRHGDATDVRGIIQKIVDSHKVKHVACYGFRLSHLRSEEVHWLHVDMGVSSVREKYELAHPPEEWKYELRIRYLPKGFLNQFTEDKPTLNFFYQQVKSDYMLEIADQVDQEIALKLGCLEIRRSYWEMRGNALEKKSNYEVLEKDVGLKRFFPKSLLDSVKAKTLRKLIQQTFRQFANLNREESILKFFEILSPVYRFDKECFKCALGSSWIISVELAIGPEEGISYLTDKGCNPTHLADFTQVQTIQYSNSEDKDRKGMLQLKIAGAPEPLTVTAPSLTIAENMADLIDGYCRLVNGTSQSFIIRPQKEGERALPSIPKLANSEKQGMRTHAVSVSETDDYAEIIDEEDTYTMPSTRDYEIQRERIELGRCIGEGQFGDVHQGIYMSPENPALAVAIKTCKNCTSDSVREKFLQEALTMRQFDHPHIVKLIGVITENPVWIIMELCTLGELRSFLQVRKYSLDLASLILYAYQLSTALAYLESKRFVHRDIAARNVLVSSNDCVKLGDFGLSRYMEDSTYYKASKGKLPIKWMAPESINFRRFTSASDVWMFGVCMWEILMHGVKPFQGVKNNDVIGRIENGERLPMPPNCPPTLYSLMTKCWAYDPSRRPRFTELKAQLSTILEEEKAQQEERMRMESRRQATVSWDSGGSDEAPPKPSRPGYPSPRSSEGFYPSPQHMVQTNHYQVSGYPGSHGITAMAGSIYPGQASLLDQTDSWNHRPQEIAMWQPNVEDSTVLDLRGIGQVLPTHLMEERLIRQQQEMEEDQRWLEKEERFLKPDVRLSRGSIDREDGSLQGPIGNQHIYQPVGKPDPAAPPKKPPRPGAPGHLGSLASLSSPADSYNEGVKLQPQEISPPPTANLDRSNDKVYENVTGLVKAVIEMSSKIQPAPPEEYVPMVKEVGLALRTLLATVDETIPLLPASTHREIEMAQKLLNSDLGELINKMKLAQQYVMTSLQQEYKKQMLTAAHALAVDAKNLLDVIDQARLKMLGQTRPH

[12] = system: Fibrinogen (Alexa647-labelled); test: fibrinogen binders on compound microarrays, profiling panel, artefact control for SMM control-protein annotation, biochemical, small-molecule microarray, 635/667 nm fluorescence (AID 1131); settings: fibrinogen-A647 binding fluorescence, higher = more signal;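 also: z-score merges 667 nm fluorescence with per-spot signal-to-noise over triplicate slides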
[13] = biological target: Follistatin (Homo sapiens) (UniProt P19883); test: follistatin binders on small-molecule microarrays, primary screen, biochemical, small-molecule microarray, 635/667 nm fluorescence (AID 1132); settings: FST binding, 635 nm fluorescence, higher = more signal
Sequence of Follistatin (Homo sapiens) (P19883 whole entry, looked up): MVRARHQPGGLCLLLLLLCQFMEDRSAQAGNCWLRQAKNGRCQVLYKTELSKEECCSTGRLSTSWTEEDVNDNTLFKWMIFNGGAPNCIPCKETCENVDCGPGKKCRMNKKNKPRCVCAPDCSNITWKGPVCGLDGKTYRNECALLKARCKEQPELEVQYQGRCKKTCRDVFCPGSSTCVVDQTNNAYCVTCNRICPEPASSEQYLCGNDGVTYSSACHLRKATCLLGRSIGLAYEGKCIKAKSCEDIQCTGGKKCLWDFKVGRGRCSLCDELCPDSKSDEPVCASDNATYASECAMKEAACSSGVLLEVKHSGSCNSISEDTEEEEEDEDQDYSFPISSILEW

[14] = biological target: Fibroblast growth factor 2 (Homo sapiens) (UniProt P09038); test: FGF2 binders on small-molecule microarrays, primary screen, biochemical, small-molecule microarray, 635/667 nm fluorescence (AID 1133); settings: small-molecule microarray binding, FGF2, fluorescence 635/667; higher = more signal
Sequence of Fibroblast growth factor 2 (Homo sapiens) (P09038 whole entry, looked up): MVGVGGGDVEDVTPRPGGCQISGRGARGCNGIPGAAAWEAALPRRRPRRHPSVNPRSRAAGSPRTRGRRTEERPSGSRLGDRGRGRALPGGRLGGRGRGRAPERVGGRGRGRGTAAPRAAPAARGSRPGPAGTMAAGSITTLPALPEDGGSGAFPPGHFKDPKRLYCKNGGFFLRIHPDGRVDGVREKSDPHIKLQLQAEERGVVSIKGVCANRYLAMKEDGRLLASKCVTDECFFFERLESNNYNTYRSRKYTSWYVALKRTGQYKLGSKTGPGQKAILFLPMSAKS

[15] = mitochondrial membrane potential change in A549 cells, profiling panel, cell-based, JC-1 fluorescence, basal, 24 h, 100 nL (AID 1138); settings: higher = more signal;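 also: A549 lung adenocarcinoma cells under basal conditions with no added stimulus; test concentration not given here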
Lefty1 = Lefty1 binders on small-molecule microarrays, primary screen, biochemical, small-molecule microarray, 635/667 nm fluorescence (AID 1139); settings: small-molecule microarray binding, fluorescence 635/667; higher = more signal
[16] = system: wheat germ agglutinin (Triticum aestivum), Alexa647-labelled; test: wheat germ agglutinin binders on compound microarrays, profiling panel, artefact control for SMM control-protein annotation, biochemical, small-molecule microarray, 635/667 nm fluorescence (AID 1140); settings: WGA-A647 binding, 635 nm fluorescence, higher = more signal;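 also: score merges 667 nm feature emission with signal to noise over triplicate slides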
[17] = biological target: Luciferin 4-monooxygenase (Photinus pyralis) (UniProt P08659); test: firefly luciferase enzyme inhibitors, primary screen, biochemical, luminescence, purified enzyme, 2006 set (AID 1141); settings: SteadyGlo luminescence, 30 min, higher = more signal, called active from +8 up or from −8 down;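 also: cell-free assay with purified firefly luciferase at 100 ng per well in PBS; test concentration not given here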
Sequence of Luciferin 4-monooxygenase (Photinus pyralis) (P08659 whole entry, looked up): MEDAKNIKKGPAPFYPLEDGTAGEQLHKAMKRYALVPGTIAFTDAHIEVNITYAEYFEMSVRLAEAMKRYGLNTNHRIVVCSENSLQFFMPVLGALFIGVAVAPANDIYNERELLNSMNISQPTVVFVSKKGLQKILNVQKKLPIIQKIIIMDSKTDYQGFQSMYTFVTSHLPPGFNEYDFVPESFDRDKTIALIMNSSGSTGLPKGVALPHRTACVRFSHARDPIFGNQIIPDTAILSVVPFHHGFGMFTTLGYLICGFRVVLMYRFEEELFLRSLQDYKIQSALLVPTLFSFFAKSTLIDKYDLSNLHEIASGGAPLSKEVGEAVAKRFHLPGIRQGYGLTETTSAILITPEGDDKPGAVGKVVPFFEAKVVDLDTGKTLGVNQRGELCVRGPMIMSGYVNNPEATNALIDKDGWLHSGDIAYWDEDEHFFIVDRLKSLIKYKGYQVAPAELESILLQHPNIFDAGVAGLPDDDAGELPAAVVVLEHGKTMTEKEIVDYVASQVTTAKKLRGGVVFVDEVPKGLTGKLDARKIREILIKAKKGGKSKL

Row | SMILES | composite z-score (Albumin (Bos taurus)) | composite Z-score [1] | composite z-score [2] | composite z-score [3] | composite z-score [4] | composite z-score [5] | composite z-score [6] | composite z-score (Sam68 (KHDRBS1)) | composite z-score [7] | composite z-score [8] | composite z-score [9] | composite z-score [10] | composite z-score [11] | composite z-score [12] | composite z-score [13] | composite z-score [14] | z-score [15] | composite z-score (Lefty1) | composite z-score [16] | z-score [17]
1 | O=C1CCCC=C1C(O)C1CCCCC1 (stereo not given) | -0.0548 | -0.0549 (inactive) | -0.0325 | -0.0818 | -0.102 | 0.181 | -0.607 | -0.429 | 0.214 | -0.275 | -0.481 | -0.568 | -0.365 | -0.206 | 0.316 | -0.297 | 0.168 | 0.562 | -0.0135 | -0.376 (inactive)
2 | CC(C)=NO[C@@H](C)c1cn([C@H](CO)Cc2ccccc2)nn1 | 0.015 | 0.374 (inactive) | 0.145 | -0.0375 | 0.138 | 0.398 | 0.224 | 0.863 | 0.655 | 0.65 | 0.554 | 0.598 | -0.17 | 0.17 | 0.238 | 0.239 | -0.0312 | 0.542 | 0.237 | -2 (inactive)
3 | CC(=O)OC[C@H]1O[C@@H](ON=C2[C@H]3CCn4c(=O)n(-c5ccccc5)c(=O)n4[C@H]3[C@H](O)[C@@H]3O[C@H]23)[C@H](OC(C)=O)[C@@H](OC(C)=O)[C@@H]1OC(C)=O | 0.0931 | 0.0029 (inactive) | 0.086 | -0.186 | 0.541 | 1.09 | 0.0273 | 1.07 | 0.544 | 0.339 | 1.66 | 0.894 | -0.144 | 0.8 | 0.419 | 0.431 | 0.188 | 0.413 | 0.169 | 0.939 (inactive)
4 | CC(=O)OC[C@H]1O[C@H](CC=NOC[C@@H](O)[C@H]2O[C@@H]3OC(C)(C)O[C@@H]3[C@H]2O)C=C[C@@H]1OC(C)=O | 0.846 | 0.0765 (inactive) | 0.116 | -0.0934 | 0.298 | 0.548 | 0.79 | 0.883 | 0.0166 | 0.976 | 0.638 | 0.702 | 0.15 | 0.727 | 0.209 | 0.583 | -0.325 | 0.385 | -0.0993 | 0.94 (inactive)
5 | CC(C)=CCCC(C)=CCON=C1C[C@@H](O)[C@@H](O)[C@@H]2[C@@H]3C(=O)N(c4cccc(Oc5ccccc5)c4)C(=O)[C@@H]3CC[C@H]12 | 0.631 | 1.38 (inactive) | -0.0288 | -0.155 | 0.376 | 1.23 | 0.163 | 1.02 | 0.492 | 0.609 | 0.364 | 1.03 | 0.132 | 0.693 | 0.559 | 0.252 | -0.137 | 0.719 | 0.197 | 0.664 (inactive)
